Source: PubChem
In the library only some 3.8% were active in any assay of this set; here they are far more common.
PfHsp90 set2: growth inhibition of yeast expressing Plasmodium Hsp90; S. cerevisiae expressing PfHsp90, BacTiter-Glo ATP, 48 h; yeast lacking PDR1 and PDR3 efflux regulators; hit rate 0.32% among 310,000; inhibition, % at 9.4 µM;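 active means every replicate shows inhibition above about 80%, whatever the replicate mean, limit read from the data; inconclusive means mean inhibition reaches the set limit but some replicate falls short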;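 further: 0% = DMSO neutral controls and 100% = 20 µM radicicol positive controls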
TIM10 inh: growth inhibitors of TIM10 yeast strain. S. cerevisiae TIM10 strain growth, BacTiter-Glo luminescence, 24 h. inhibition, % at 10 µM. hit rate 1.4% among 330,000. AID 463195;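 active means inhibition of 40% or more at the single tested concentration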;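 further: wild-type TIM10 isogenic control strain grown at permissive 25 °C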
tim10-1 inh: tim10-1 yeast growth inhibition; S. cerevisiae tim10-1 ts strain growth, BacTiter-Glo, 24 h; inhibition, % at 20 µM; hit rate 2.2% among 330,000;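 active means inhibition of at least 40%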;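 further: mutant grown at 25 °C; 0% = DMSO wells with yeast and 100% = wells holding no yeast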
tim23-1 inh: inhibits growth of tim23-1 mutant yeast. inhibition, % at 20 µM. AID 463212. hit rate 1.3% among 330,000. S. cerevisiae tim23-1 growth, BacTiter-Glo luminescence, 24 h;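 active means growth inhibition of the mutant yeast at or above 50%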;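 further: temperature-sensitive mutant grown at 25 °C; plate controls were DMSO-treated mutant yeast for no effect and medium wells lacking yeast for full effect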
B2AR ag: agonists of human beta-2 adrenergic receptor inducing internalization | Am2.2-beta2AR cells, FAP receptor internalization, flow cytometry | AID 504454 | hit rate 0.43% among 340,000 | response, % (concentration not given with the values);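 active means response above a set limit, near 3 SD of response in nonfluorescent compounds, cut at about 42% in these data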
Target sequence (P07550 whole entry, looked up): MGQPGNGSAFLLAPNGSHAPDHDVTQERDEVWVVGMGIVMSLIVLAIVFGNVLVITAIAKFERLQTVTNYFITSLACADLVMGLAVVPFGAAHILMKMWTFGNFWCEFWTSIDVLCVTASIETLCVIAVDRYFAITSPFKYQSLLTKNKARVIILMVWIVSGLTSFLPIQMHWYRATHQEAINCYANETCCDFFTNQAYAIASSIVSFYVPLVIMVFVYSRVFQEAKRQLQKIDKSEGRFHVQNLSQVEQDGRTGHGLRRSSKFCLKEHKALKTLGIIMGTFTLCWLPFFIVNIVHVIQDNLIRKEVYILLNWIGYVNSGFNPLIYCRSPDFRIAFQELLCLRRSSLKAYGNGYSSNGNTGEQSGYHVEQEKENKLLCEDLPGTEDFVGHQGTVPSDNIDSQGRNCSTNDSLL
TIM10 conf: TIM10 yeast growth inhibition, confirmed | S. cerevisiae tim10 strain growth, BacTiter-Glo luminescence, 24 h | hit rate 63% among 4,600 | shares compounds with TIM10 inh | AID 463215 | inhibition, % at 10 µM;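 active means inhibition of yeast growth at or above a set limit in either of two replicates at 10 µM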;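 further: this counterscreen used the strain with wild-type TIM10; 0% = yeast with DMSO and 100% = medium wells lacking yeast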
An asterisk follows results filed as active; ? = inconclusive; . = no result given.

SMILES	PfHsp90 set2	TIM10 inh	tim10-1 inh	tim23-1 inh	B2AR ag	TIM10 conf
On1onc2c3cc(-c4ccccc4)nc3ccc21	-9.6	61.1*	36.0	23.7	26.6	52.9*
O=C(CCC1CCCCC1)Nc1ccc(C(=O)c2ccncc2)cc1	-6.5	43.0*	34.5	43.0	-1.5	39.2*
CCOC(=O)c1c(C)[nH]c(C(=O)COC(=O)CNS(=O)(=O)c2ccc(C)cc2)c1C	-21.9	71.1*	3.8	8.5	13.6	7.3
O=C(O)c1cc2c([nH]c1=O)CCCC2	-3.5	-10.8	5.1	1.4	8.7	.
O=C(Cc1cccc(NC(=O)C2CCCN(C(=O)C3CCCCC3)C2)c1)Nc1cccc(C(=O)N2CCCCC2)c1 (centres undefined)	36.7	.	.	.	-5.0	.
CC1(C)OC(=O)N(NCc2ccccc2)C1(C)O (centres undefined)	-6.4	-4.5	1.8	-8.9	6.5	.
CCCC(=O)Nc1nc(-c2ccc(Cl)s2)cs1	-21.5	-11.7	-25.1	29.0	-8.5	.
CC(=O)c1ccc(N2CCN(C(=O)c3cccs3)C(C)C2)c(F)c1 (centres undefined)	-14.6	-9.7	-8.7	9.0	2.5	.
COc1ccccc1OCCCc1c(C)n[nH]c1C	35.7	52.4*	21.0	-49.7	7.3	50.9*
CCn1c2c(c3cc(OCC(C)C)ccc31)CCCC2=O	-28.4	-5.6	-6.4	16.7	10.2	.
Cc1cc(Cl)ccc1NC(=S)NCCc1ccc(Cl)cc1	-12.3	23.2	35.4	41.7	-6.5	.
CCCC(NC(=O)C(C)NC(=O)CO/N=C1\C=C2CCC3C4CCC(C(C)=O)[C@@]4(C)CCC3[C@@]2(C)CC1)C(=O)O (some centres undefined)	-39.0	3.7	16.9	16.7	-3.9	.
COc1ccc(OCC(O)Cn2c(=N)n(Cc3ccccc3)c3ccccc32)cc1 (centres undefined)	12.9	1.0	0.8	13.5	15.9	.
CCCCCC(=O)Nc1ccc(-c2csc(N)n2)cc1	.	43.0*	-5.2	7.1	7.3	11.7
CN1CCN(c2nc(C(N)=O)cc(-c3ccccc3)n2)CC1	-40.9	-3.7	-2.4	8.3	-13.5	.
CN1c2ccccc2-c2nc3ccccc3n2C1c1ccccn1 (centres undefined)	4.0	42.7*	23.6	-2.0	-7.1	9.8
CC(c1ccccc1)n1cc(C(=O)NCc2cccnc2)nn1 (centres undefined)	28.4	51.3*	0.4	3.3	0.2	-19.6
COc1ccc(NC(=O)N2CCN(c3nc(-c4cccc(OC)c4)cs3)CC2)cc1	-8.8	40.2*	21.2	24.7	13.6	29.1*
O=C(Nc1ccc(C(=O)Oc2ccccc2)c(O)c1)c1ccccc1	10.2	-3.4	-11.7	0.5	12.0	.
O=C(Nc1ccc2c(c1)Cc1ccccc1-2)c1ccncc1	23.8	56.9*	17.9	42.7	-2.1	3.6
O=C(NCCc1ccc(Cl)cc1)C1CCCO1 (centres undefined)	15.6	-3.6	1.5	-15.8	4.7	.
Cc1ccc(C(=O)/C=C/Nc2ccccn2)cc1	2.8	43.3*	3.0	29.7	-13.7	30.0
COc1ccc(CSCCNC(=S)Nc2ccccc2)cc1Cl	-29.6	28.2	24.2	38.5	4.1	.
CCCN=C(C)c1c(-c2ccccc2)[nH]n(-c2nc3ccccc3s2)c1=O	.	45.4*	27.3	26.3	-12.5	39.5*
COc1ccc(S(=O)(=O)N2CCC(C(=O)NCC(=O)Nc3c(C)cccc3C)CC2)cc1OC	-0.5	.	.	.	18.0	.
SMILES	PfHsp90 set2	TIM10 inh	tim10-1 inh	tim23-1 inh	B2AR ag	TIM10 conf
c1ccc2[nH]c(CSc3nc4ccccc4s3)nc2c1	-5.7	67.7*	32.7	23.0	-4.9	58.6*
O=C(COc1ccc(Cl)cc1)NCc1nnc(SCC(=O)NC2CCCC2)o1	10.6	-13.8	10.7	-2.2	-6.6	.
CN(CC(=O)Nc1ccccc1Cl)C(=O)COC(=O)c1ccccc1[N+](=O)[O-]	6.5	5.0	11.8	16.8	-3.6	.
Cc1ccc(C(=O)Nc2ccccc2C(=O)N2CC3(C)CC2CC(C)(C)C3)cc1 (centres undefined)	-92.1	44.4*	32.8	30.9	13.5	23.9
NC(=O)C1CCN(C(=O)CNC(=O)c2ccc(F)cc2)CC1	4.8	1.5	11.0	11.3	-5.1	.
Cc1cccc(COc2ccc(/C=N/NC(=O)c3nnn(-c4nonc4N)c3CN3CCCCC3)cc2)c1	11.5	42.0*	-2.4	-14.8	4.8	-1.9
CCN(C(=O)Cn1c(=O)n2nc(CCn3nc(C)cc3C)nc2c2ccccc21)c1cccc(C)c1	-14.2	48.1*	36.1	44.0	-3.2	44.8*
COc1ccc(N2C(=O)/C(=C\c3ccco3)N=C2SCC(=O)N(C(C)C)C(C)C)cc1Cl	0.9	40.8*	30.7	29.8	-3.8	9.1
O=C(Oc1ccc2c(=O)c(Cl)coc2c1)c1cccnc1	7.9	45.1*	-12.1	-26.9	6.6	-13.2
Cc1ccc(N/N=C(\Cc2nc3ccccc3[nH]2)c2ccccc2)cc1	-35.4	.	.	.	23.6	.
O=c1c2ccccc2nc(-c2ccccc2)n1Cc1ccc(Cl)cc1	.	24.8	32.3	33.2	-0.8	.
CCN(CCNC(=O)C1CCCN(c2ncnc3c2nc2n3CCCCC2)C1)Cc1ccccc1 (centres undefined)	2.2	71.1*	2.4	1.1	-11.3	0.8
CN(C)CCN(C(=O)C1=COCCO1)c1nc2ccc(F)cc2s1	10.7	64.3*	34.4	26.2	6.4	12.9
CC(C)CN(CC(C)C)c1nn[nH]n1	-4.7	.	.	.	-1.6	.
Cc1cccc(OCCCCc2c(C)n[nH]c2C)c1	-3.1	40.4*	23.6	37.9	21.9	38.8*
O=C1CC(N2CCC(c3nc4ccccc4o3)CC2)C(=O)N1c1ccc(Cl)c(C(F)(F)F)c1 (centres undefined)	104.1*	43.4*	6.4	37.4	-0.6	26.8
CCCN1Cc2cccc(C(=O)N3CCN(c4ccc(F)cc4)CC3)c2C1=O	-4.8	7.8	10.5	6.5	6.2	.
COc1ccc(/C=C/C(=O)Nc2ccc(NC(C)=O)cc2)cc1S(=O)(=O)N1CCOCC1	-14.0	96.3*	10.1	3.5	-17.1	-18.1
CCN(CC)C(=O)[C@H]1C[C@H](CC(=O)NCCCOC)C(=O)N2CCc3c([nH]c4cc(CCC(=O)N(C)C)ccc34)[C@]12C	12.1	5.9	19.0	30.8	-9.1	.
CCCn1c2c(c(O)c(C(=O)Nc3ccc(OCC)cc3)c1=O)CCCC2	11.2	8.5	-4.1	4.3	10.2	.
COc1ccccc1NC(=S)N1CCN(c2ncccn2)CC1	-6.5	95.5*	-14.2	1.8	2.6	2.6
O=C(CNc1ccc2ccccc2c1)N/N=C/c1ccc(OC(=O)/C=C/c2ccco2)cc1	-21.7	40.5*	29.0	9.7	0.1	36.5*
N=c1n(Cc2ccccc2)c2ccccc2n1Cc1ccccc1	-4.6	7.3	22.9	-2.0	21.1	.
CCCCOc1cccc(/C=N/NC(=O)c2csc(C)c2C)c1	-14.8	47.9*	31.5	16.6	-5.0	27.1
COc1ccccc1C(=O)NC(=O)CSc1ccc(C)c(C)c1	-13.4	17.4	20.3	47.6	-5.0	.
